Consider 8 molecules from PubChem BioAssay (NCI).

What all share (experiment): NCI-60 one-dose screen, 48 h (100 = growth as untreated, 0 = no growth, -100 = all killed)
One experiment concerns A549/ATCC NSCLC. Conditions: 10 µM unless noted.
A further experiment relates to K-562 leukemia. Conditions: 10 µM unless noted.
The next experiment has as its system SF-295 CNS. Conditions: 10 µM unless noted.
In a further experiment the test system is UACC-257 melanoma. Conditions: 10 µM unless noted.
For a further experiment, the system named is HT29 colon. Conditions: 10 µM unless noted.
A further experiment deals with SNB-75 CNS. Conditions: 10 µM unless noted.
A further experiment concerns PC-3 prostate. Conditions: 10 µM unless noted.
The next experiment deals with SK-MEL-5 melanoma. Conditions: 10 µM unless noted.
The next experiment concerns SK-MEL-2 melanoma. Conditions: 10 µM unless noted.
The test system of the next experiment is ACHN renal. Conditions: 10 µM unless noted.
The test system of another experiment is A498 renal. Conditions: 10 µM unless noted.
For a further experiment, the system named is HL-60(TB) leukemia. Conditions: 10 µM unless noted.
The subject of the next experiment is OVCAR-8 ovarian. Conditions: 10 µM unless noted.
In the next experiment the test system is OVCAR-4 ovarian. Conditions: 10 µM unless noted.
The subject of a further experiment is IGROV1 ovarian. Conditions: 10 µM.
In another experiment the test system is HS 578T breast. Conditions: 10 µM unless noted.
Another experiment relates to T-47D breast. Conditions: 10 µM unless noted.
For a further experiment, the system named is HCC-2998 colon. Conditions: 10 µM unless noted.
In another experiment the test system is SF-539 CNS. Conditions: 10 µM unless noted.
A further experiment relates to HCT-15 colon. Conditions: 10 µM.

Molecules are shown by their SMILES. About 83,000 compounds went through this panel and 20% of them were active in at least one assay; those are over-represented in the sample as a whole.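 Compound tested at a single concentration for 48 hours in 96-well plates; a percent growth value below 10 was scored as active.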 A number with no mark means an inactive call. Calls of active or inactive are those of the source.

For the molecule `CC1(C)N=C(N)N=C(N)N1c1cccc(C(=O)Nc2cccc(S(=O)(=O)F)c2)c1`, the growth was 104% in the experiment on A549/ATCC NSCLC; 118% with K-562 leukemia; 84.9% with SF-295 CNS; 93.9% with UACC-257 melanoma; 109% with HT29 colon; 80.2% with SNB-75 CNS. Moreover, the growth in the experiment with PC-3 prostate was 97.1%; in the experiment on SK-MEL-5 melanoma, 99.8%; in the experiment on SK-MEL-2 melanoma it was 114%; in the experiment on ACHN renal it was -26% (active); in the experiment on A498 renal, 73.9%; in the experiment on HL-60(TB) leukemia it was 103%. Besides, the growth in the experiment on OVCAR-8 ovarian is 100%; in the experiment with OVCAR-4 ovarian, 100%; with IGROV1 ovarian, 105%; in the experiment on HS 578T breast, 92.7%; in the experiment with T-47D breast it was 84%; in the experiment on HCC-2998 colon it was 98.5%.

For the molecule `CCC[CH2][Sn]([CH2]CCC)([CH2]CCC)[O]C(=O)CC`, the growth was -78.8% (active) with A549/ATCC NSCLC; -30.2% (active) with K-562 leukemia; -81.4% (active) with SF-295 CNS; -85.1% (active) in the experiment on SF-539 CNS; -94.2% (active) with UACC-257 melanoma; -72.9% (active) in the experiment on HCT-15 colon. The growth in the experiment on HT29 colon was -81.2% (active); in the experiment on SNB-75 CNS, -99.6% (active); in the experiment on PC-3 prostate it was -92.7% (active); in the experiment with SK-MEL-2 melanoma, -83.2% (active); with ACHN renal it was -96.7% (active); in the experiment with A498 renal, -96.4% (active). Further, the growth in the experiment with HL-60(TB) leukemia was -1.98% (active); in the experiment with OVCAR-8 ovarian, -70.4% (active); with OVCAR-4 ovarian, -99.4% (active); with IGROV1 ovarian, -80.2% (active); in the experiment with HS 578T breast, -38.4% (active); with T-47D breast, -74.4% (active). Also, the growth in the experiment on HCC-2998 colon was -94.5% (active).

Take `COc1cc(C2=NN(c3ccccc3)C(c3sc(N(CCCl)CCCl)nc3Cl)C2)cc(OC)c1OC` (configuration not stated): the growth is 83% with A549/ATCC NSCLC; 74.3% in the experiment on K-562 leukemia; 89.4% with SF-295 CNS; 110% in the experiment on SF-539 CNS; 87.4% with UACC-257 melanoma; 97.5% in the experiment with HCT-15 colon. Moreover, the growth in the experiment with HT29 colon was 84.5%; with SNB-75 CNS it was 69.2%; in the experiment on PC-3 prostate, 73.9%; in the experiment with SK-MEL-5 melanoma, 88.4%; in the experiment with SK-MEL-2 melanoma, 85.2%; in the experiment with ACHN renal it was 88.8%. Further, the growth in the experiment on A498 renal is 93.2%; in the experiment on HL-60(TB) leukemia it was 96.2%; in the experiment on OVCAR-8 ovarian it was 90.4%; in the experiment with OVCAR-4 ovarian, 87.5%; in the experiment with IGROV1 ovarian, 106%; with HS 578T breast, 85.8%. Moreover, the growth is 68.7% with T-47D breast and 99.9% in the experiment with HCC-2998 colon.

`CN1CC2CCC(C1)C2=O`: the growth with A549/ATCC NSCLC was 102%; in the experiment with K-562 leukemia it was 93.1%; in the experiment with SF-539 CNS, 105%; in the experiment with UACC-257 melanoma it was 102%; in the experiment with HCT-15 colon, 106%; in the experiment on HT29 colon, 100%. The growth is 89.3% in the experiment with SNB-75 CNS; 92.9% in the experiment with PC-3 prostate; 101% in the experiment on SK-MEL-5 melanoma; 95.5% in the experiment with SK-MEL-2 melanoma; 102% with ACHN renal; 110% in the experiment on A498 renal. In addition, the growth in the experiment with HL-60(TB) leukemia is 96.3%; in the experiment on OVCAR-8 ovarian, 104%; in the experiment on OVCAR-4 ovarian, 103%; in the experiment on IGROV1 ovarian, 93.8%; in the experiment with HS 578T breast it was 108%; in the experiment on T-47D breast, 102%. In the experiment with HCC-2998 colon, the growth is 114%.

As to `COC1=CC(=O)OC(CCc2ccc3c(c2)OCO3)C1` (configuration not stated), the growth with A549/ATCC NSCLC is 96%; in the experiment with K-562 leukemia, 122%; with SF-295 CNS, 116%; in the experiment with SF-539 CNS, 103%; in the experiment with UACC-257 melanoma, 97.8%; in the experiment with HCT-15 colon it was 103%. The growth in the experiment with HT29 colon is 97.1%; with SNB-75 CNS, 96.3%; in the experiment with PC-3 prostate it was 106%; with SK-MEL-5 melanoma it was 102%; in the experiment with SK-MEL-2 melanoma it was 97.4%; in the experiment on ACHN renal, 107%. Besides, the growth is 101% with A498 renal; 113% in the experiment with HL-60(TB) leukemia; 96.1% in the experiment with OVCAR-8 ovarian; 106% in the experiment with OVCAR-4 ovarian; 116% in the experiment on IGROV1 ovarian; 109% with HS 578T breast. For the same molecule, the growth in the experiment with T-47D breast is 94.7%; with HCC-2998 colon, 132%.

For the molecule `CCC1([N+](=O)[O-])COP(=O)(NCc2cccnc2)OC1` (configuration not stated), the growth was 102% with A549/ATCC NSCLC; 106% in the experiment on K-562 leukemia; 104% in the experiment with SF-295 CNS; 106% with SF-539 CNS; 113% in the experiment on UACC-257 melanoma; 104% in the experiment on HCT-15 colon. Also, the growth in the experiment on HT29 colon is 116%; in the experiment with SNB-75 CNS, 104%; with PC-3 prostate it was 106%; in the experiment with SK-MEL-5 melanoma, 107%; in the experiment on SK-MEL-2 melanoma, 111%; in the experiment on ACHN renal, 113%. Also, the growth in the experiment on A498 renal was 94.3%; in the experiment on HL-60(TB) leukemia it was 107%; with OVCAR-8 ovarian, 108%; in the experiment on OVCAR-4 ovarian, 112%; in the experiment on IGROV1 ovarian it was 118%; in the experiment on HS 578T breast it was 107%. The growth with HCC-2998 colon is 115%.

For the molecule `CC1(C)CC2(CC(C)(C)c3cc(O)c(O)cc32)c2cc(O)c(O)cc21`, the growth with A549/ATCC NSCLC is 97.2%; with SF-295 CNS, 96.1%; in the experiment with SF-539 CNS, 98.4%; with UACC-257 melanoma it was 109%; in the experiment on HCT-15 colon it was 89.5%; in the experiment with HT29 colon it was 114%. Also, the growth in the experiment on SNB-75 CNS is 81.2%; in the experiment with PC-3 prostate, 90.9%; with SK-MEL-5 melanoma it was 92.5%; in the experiment with SK-MEL-2 melanoma, 110%; with ACHN renal, 96.1%; in the experiment on A498 renal, 99.4%. Further, the growth with HL-60(TB) leukemia is 104%; in the experiment with OVCAR-8 ovarian, 97.3%; with OVCAR-4 ovarian, 82%; in the experiment on IGROV1 ovarian it was 98.4%; in the experiment with HS 578T breast, 89.2%; in the experiment on T-47D breast, 104%. The growth in the experiment with HCC-2998 colon is 102%.

As to `CC1(C)N=C(N)N=C(N)N1c1ccc(CCC(=O)Nc2cccc(S(=O)(=O)F)c2)cc1`, the growth was 44.6% in the experiment with A549/ATCC NSCLC; 26.2% in the experiment on K-562 leukemia; 89.6% in the experiment on SF-295 CNS; 39.4% in the experiment with SF-539 CNS; 73.3% in the experiment on UACC-257 melanoma; 81.9% in the experiment on HCT-15 colon. For the same molecule, the growth in the experiment with HT29 colon was 66.2%; in the experiment on SNB-75 CNS, 59.5%; with PC-3 prostate, 24.5%; in the experiment with SK-MEL-5 melanoma, 32.9%; in the experiment with SK-MEL-2 melanoma it was 102%; with ACHN renal, 99.3%. Besides, the growth in the experiment on HL-60(TB) leukemia is 47.6%; in the experiment on OVCAR-8 ovarian, 85.8%; in the experiment on IGROV1 ovarian it was 39.4%; in the experiment with HS 578T breast it was 121%; in the experiment with T-47D breast, 98.4%; in the experiment on HCC-2998 colon, 67.5%.
